Inconclusive results are not listed. A number with no mark means an inactive call. Active and inactive are the calls of the source. Calls follow the shape of the dose curve; as a rule, active = well fitted curve in the direction sought with a large enough effect; inconclusive = small, poorly fitted or top-dose-only effect, or another doubt; inactive = no such curve, though single readings can be large; an effect the other way counts as inactive or inconclusive.

The nature of assay [1]: qHTS of pediatric cancer cell lines to identify multiple opportunities for drug repurposing: Primary screen for Saos-2 cells (AID 1347097). Also: nearly all actives have a fitted effect of over 40% in size. As to activity change, negative = cytotoxic: % is scaled to controls: 0 for no effect and ±100 for the full control effect. Put shortly: (§1)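 Primary screen of approved and investigational compounds on cells in growth media at 37 degrees C, 5% CO2. MIPE set at 11-point and NPC set at 8-point dilutions; viability scored by ATP-based luminescence at 48 hours.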
(In general: In qHTS, concentration-response curves come from the screen itself.)

Assay [2] is described as follows: qHTS of pediatric cancer cell lines to identify multiple opportunities for drug repurposing: Primary screen for NB1643 cells (AID 1347099). Also: nearly all actives have a fitted effect of over 50% in size.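 As to activity change, negative = cytotoxic: plate controls were DMSO neutral control for no effect and bortezomib positive control for full effect.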 The procedure, abridged:
as §1

Assay [3] can be described thus: qHTS of pediatric cancer cell lines to identify multiple opportunities for drug repurposing: Primary screen for LAN-5 cells (AID 1347100).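 As to activity change, negative = cytotoxic: plate controls were DMSO neutral control for no effect and bortezomib positive control for full effect.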 The procedure, abridged: (§2)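 Cells (500-1,000/well) in growth media were settled 5 h at 37 degrees C, then given compounds for 48 h. Viability was read as CellTiter-Glo luminescence. Primary runs used MIPE at 11 points (0.78 nM-46 µM) and NPC at 8 points (0.59 nM-46 µM); follow-ups used 11 points.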

Assay [4] in a line: qHTS of pediatric cancer cell lines to identify multiple opportunities for drug repurposing: Primary screen for BT-12 cells (AID 1347101). Also: nearly all actives have a fitted effect of over 25% in size.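 As to activity change, negative = cytotoxic: plate controls were DMSO for no effect and bortezomib positive control for full effect.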 Put shortly: (§3)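 Cells (500-1,000/well) rested 5 h, then received compounds for 48 h; metabolically active cells were measured by CellTiter-Glo luminescence. Final concentrations spanned up to 46 µM (MIPE, 11-point) or 0.59 nM-46 µM (NPC, 8-point) in primary screens, 11-point in follow-ups.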

Assay [5] is described as follows: qHTS of pediatric cancer cell lines to identify multiple opportunities for drug repurposing: Primary screen for Rh18 cells (AID 1347102). Also: nearly all actives have a fitted effect of over 65% in size. As to activity change, negative = cytotoxic: % is scaled to controls: 0 for no effect and ±100 for the full control effect. The procedure, abridged: as §2
Assay [6] in a line: qHTS of pediatric cancer cell lines to identify multiple opportunities for drug repurposing: Primary screen for OHS-50 cells (AID 1347103). Also: nearly all actives have a fitted effect of over 40% in size.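 As to activity change, negative = cytotoxic: plate controls were DMSO neutral control for no effect and bortezomib positive control for full effect.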 The procedure, abridged:
as §3

A short description of assay [7]: qHTS of pediatric cancer cell lines to identify multiple opportunities for drug repurposing: Primary screen for RD cells (AID 1347104). Also: nearly all actives have a fitted effect of over 55% in size.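 As to activity change, negative = cytotoxic: plate controls were DMSO for no effect and bortezomib for full effect.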 Put shortly: as §1
Assay [8] in a line: qHTS of pediatric cancer cell lines to identify multiple opportunities for drug repurposing: Primary screen for MG 63 (6-TG R) cells (AID 1347105). Also: nearly all actives have a fitted effect of over 50% in size. As to activity change, negative = cytotoxic: % is scaled to controls: 0 for no effect and ±100 for the full control effect. The procedure, abridged: as §1
A short description of assay [9]: qHTS of pediatric cancer cell lines to identify multiple opportunities for drug repurposing: Primary screen for control Hh wild type fibroblast cells (AID 1347106). Also: nearly all actives have a fitted effect of over 55% in size.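 As to activity change, negative = cytotoxic: series mostly up to about 46 µM; % is scaled to controls: 0 for no effect and ±100 for the full control effect; a drop in luminescence marks cytotoxicity and a rise apparent proliferation.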 Put shortly: as §2
A short description of assay [10]: qHTS of pediatric cancer cell lines to identify multiple opportunities for drug repurposing: Primary screen for Rh30 cells (AID 1347107). Also: nearly all actives have a fitted effect of over 75% in size. As to activity change, negative = cytotoxic: series mostly up to about 46 µM; % is scaled to controls: 0 for no effect and ±100 for the full control effect. Put shortly: as §2
Assay [11] is described as follows: qHTS of pediatric cancer cell lines to identify multiple opportunities for drug repurposing: Primary screen for Rh41 cells (AID 1347108). Also: nearly all actives have a fitted effect of over 70% in size.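 As to activity change, negative = cytotoxic: series mostly up to about 46 µM; luminescence drop marks cytotoxic hits.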 The procedure, abridged: as §1
A short description of assay [12]: qHTS of pediatric cancer cell lines to identify multiple opportunities for drug repurposing: Primary screen for SK-N-SH cells (AID 1347098). Also: nearly all actives have a fitted effect of over 65% in size. Put shortly: as §3
Assay [13] is described as follows: qHTS of pediatric cancer cell lines to identify multiple opportunities for drug repurposing: Confirmatory screen for A673 cells (AID 1347110).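 Also: cells exposed to compound for 48 h before the viability read; nearly all actives have a fitted effect of over 65% in size.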 The procedure, abridged: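 A673 cells seeded at 500-1,000 cells/well, rested 5 h, then dosed; primary MIPE 11-point (0.78 nM to 46 µM), NPC (0.59 nM to 46 µM); confirmatory 11-point. CellTiter-Glo luminescence after 48 h.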

Assay [14] in a line: qHTS of pediatric cancer cell lines to identify multiple opportunities for drug repurposing: Confirmatory screen for SK-N-MC cells (AID 1347111).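 Also: cells exposed to compound for 48 h before the readout; nearly all actives have a fitted effect of over 70% in size.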 Put shortly:
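Metabolically active cells were quantified by ATP-dependent luminescence (CellTiter-Glo, 15 min at room temperature) following 48 h treatment. Cells had been plated at 500-1,000 per well and settled for 5 h beforehand.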

A short description of assay [15]: qHTS of pediatric cancer cell lines to identify multiple opportunities for drug repurposing: Confirmatory screen for LAN-5 cells (AID 1347113). Also: nearly all actives have a fitted effect of over 65% in size. The procedure, abridged:
as §2

Assay [16] can be described thus: qHTS of pediatric cancer cell lines to identify multiple opportunities for drug repurposing: Confirmatory screen for DAOY cells (AID 1347114). Also: nearly all actives have a fitted effect of over 65% in size. Put shortly: (§4)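 Viability measured as metabolically active cells via CellTiter-Glo luminescence following 48 hours of compound exposure, 11-point dilutions in confirmatory testing. 500-1,000 cells/well plated 5 hours before dosing; controls were DMSO and 2.3 µM bortezomib.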

Assay [17] can be described thus: qHTS of pediatric cancer cell lines to identify multiple opportunities for drug repurposing: Confirmatory screen for NB-EBc1 cells (AID 1347115).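 Also: cells exposed to compound for 48 h before the viability read; nearly all actives have a fitted effect of over 45% in size.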 Put shortly:
as §2

Assay [18] in a line: qHTS of pediatric cancer cell lines to identify multiple opportunities for drug repurposing: Confirmatory screen for SJ-GBM2 cells (AID 1347116). Also: nearly all actives have a fitted effect of over 60% in size. The procedure, abridged: as §4
Assay [19] is described as follows: qHTS of pediatric cancer cell lines to identify multiple opportunities for drug repurposing: Confirmatory screen for BT-37 cells (AID 1347117). Also: nearly all actives have a fitted effect of over 55% in size.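 As to activity change, negative = cytotoxic: plate controls were DMSO for no effect and bortezomib for full effect.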 The procedure, abridged: as §2
Assay [20] can be described thus: qHTS of pediatric cancer cell lines to identify multiple opportunities for drug repurposing: Confirmatory screen for MG 63 (6-TG R) cells (AID 1347119). Also: nearly all actives have a fitted effect of over 55% in size. The procedure, abridged:
as §2
Potency is read from the fitted curve at half-maximal effect.

Regarding `CN1[C@@H]2CC[C@H]1CC(OC(=O)c1c[nH]c3ccccc13)C2` (some centres undefined), the Potency entry in assay [1], in assay [2], in [3], in assay [4], in assay [5] and in [6] was “inactive” throughout. Moreover, the Potency entry in assay [7], in assay [8], in assay [9], in assay [10] and in assay [11] was “inactive” each time.

As for `COc1cccc2c1C(=O)c1c(O)c3c(c(O)c1C2=O)C[C@@](O)(C(=O)CO)C[C@@H]3O[C@H]1C[C@H](N)[C@H](O)[C@H](C)O1`, the Potency in [1] is 13.3 µM (active); in assay [12], 0.217 µM (active); in assay [2] it was 0.473 µM (active); in assay [4], 1.38 µM (active); in assay [5], 1.88 µM (active); in assay [6], 1.1 µM (active). Also, the Potency in assay [7] was 2.37 µM (active); in assay [8] it was 5.31 µM (active); in [9], 1.68 µM (active); in assay [11] it was 1.68 µM (active); in assay [13] it was 0.928 µM (active); in [14], 0.293 µM (active). Further, the Potency in assay [15] was 1.04 µM (active); in assay [16], 9.27 µM (active); in [17] it was 3.29 µM (active); in assay [18], 2.61 µM (active); in [19], 0.657 µM (active); in assay [20] it was 5.85 µM (active). Also, the Potency entry in [10] is “inactive”.

Consider `CN1CCN(C(c2ccccc2)c2ccccc2)CC1`, for which the Potency entry in assay [1], in assay [2], in assay [3], in [4], in assay [5] and in [7] was “inactive” in each case. The Potency entry in assay [8], in assay [9], in assay [10] and in [11] was “inactive” in each case.

Turning to `COc1cc2c(cc1OC)C(C(C(=O)N(CCc1ccc(OC)c(OC)c1OC)CCc1ccc(OC)c(OC)c1OC)c1ccccc1)=NCC2` (centres undefined), the Potency result in [1], in assay [12], in [2], in assay [3], in [5] and in [7] was “inactive” each time. Further, the Potency entry in assay [9] was “inactive”.

For the compound `O=c1[nH]c(=O)n([C@H]2CCCO2)cc1F`, the Potency entry in assay [1], in assay [12], in [3], in assay [4], in assay [5] and in assay [6] was “inactive” throughout. Also, the Potency entry in [7], in [8], in assay [9], in [10] and in [11] was “inactive” each time.

As for `CCn1cc(C(=O)O)c(=O)c2cnc(N3CCCC3)nc21`, the activity change, negative = cytotoxic was 0.0364% [at 9.22 µM] in [1]; 1.66% [at 9.22 µM] in [2]; -2.09% [at 9.22 µM] in assay [3]; 1.9% [at 11.5 µM] in [4]; 15.8% [at 9.22 µM] in assay [5]; -0.536% [at 11.5 µM] in [6]. The activity change, negative = cytotoxic in assay [7] was -0.58% [at 9.22 µM]; in assay [8], -14.9% [at 9.22 µM]; in [9] it was 4.15% [at 9.22 µM]; in [10] it was 8.92% [at 9.22 µM]; in assay [11] it was 12.6% [at 9.22 µM].

As to `CCCCC(CC)CN=C(N)NC(N)=NCCCCCCN=C(N)NC(N)=NCC(CC)CCCC` (centres undefined), the Potency was 9.44 µM (active) in assay [1]; 4.33 µM (active) in [12]; 5.31 µM (active) in assay [3]; 2.46 µM (active) in assay [4]; 8.41 µM (active) in assay [5]; 4.37 µM (active) in assay [6]. The Potency is 5.96 µM (active) in assay [7]; 6.68 µM (active) in [8]; 18.8 µM (active) in assay [10]; 21.1 µM (active) in assay [11]; 3.29 µM (active) in assay [13]; 7.37 µM (active) in assay [14]. For the same compound, the Potency in [15] was 7.37 µM (active); in assay [16], 4.14 µM (active); in [17] it was 9.27 µM (active); in assay [18], 1.17 µM (active); in assay [19], 8.27 µM (active); in [20], 2.93 µM (active).

For `CN(C)/N=N/c1nc[nH]c1C(N)=O`, the Potency result in assay [1], in [12], in [3], in [4], in assay [5] and in assay [7] was “inactive” in each case. The Potency result in assay [8], in [9], in assay [13], in [16] and in assay [19] was “inactive” throughout. The Potency in assay [6] was 1.74 µM (active); in assay [14] it was 9.27 µM (active); in assay [17], 18.5 µM (active); in assay [20], 0.369 µM (active).

In the case of `CN(C)CCOc1ccccc1Cc1ccccc1`, the Potency result in assay [1], in assay [2], in assay [3], in assay [4], in assay [5] and in assay [7] was “inactive” throughout. Moreover, the Potency entry in assay [9], in [10] and in assay [11] was “inactive” throughout.

With `COc1cc(C=C2CCC/C(=C\c3ccc(O)c(OC)c3)C2=O)ccc1O`, the Potency in [1] is 23.7 µM (active); in [12], 15.4 µM (active); in assay [3], 7.5 µM (active); in [4], 11 µM (active); in assay [6] it was 19.5 µM (active); in [7], 10.6 µM (active). Further, the Potency in [13] was 0.185 µM (active); in assay [14], 0.465 µM (active); in assay [15], 5.85 µM (active); in assay [16] it was 14.7 µM (active); in assay [17], 23.3 µM (active); in assay [18] it was 18.5 µM (active). Moreover, the Potency was 5.85 µM (active) in [19] and 20.8 µM (active) in assay [20]. In addition, the Potency result in assay [9] was “inactive”.

With `O=C1OC(c2ccc(O)cc2)(c2ccc(O)cc2)c2ccccc21`, the Potency entry in assay [1], in [12], in [3], in assay [4], in [5] and in [6] was “inactive” each time. For the same compound, the Potency entry in assay [7], in [9], in assay [10] and in assay [11] was “inactive” each time.

Take `COc1ccc(/C=C/C(=O)c2ccc(OC)cc2OC)cc1`: the Potency is 10.6 µM (active) in assay [1], 19.4 µM (active) in assay [12] and 21.1 µM (active) in [3]. For the same compound, the Potency entry in assay [8] and in assay [9] was “inactive” throughout.

Consider `COCc1c(C(C)C)nc(C(C)C)c(/C=C/[C@@H](O)C[C@@H](O)CC(=O)O)c1-c1ccc(F)cc1`, for which the Potency is 0.106 µM (active) in [1]; 0.433 µM (active) in [12]; 1.5 µM (active) in [2]; 3.76 µM (active) in assay [3]; 0.473 µM (active) in [5]; 1.68 µM (active) in assay [7]. In addition, the Potency in [8] is 0.0841 µM (active); in [13] it was 0.414 µM (active); in [14] it was 2.93 µM (active); in assay [15], 13.1 µM (active); in assay [16] it was 0.414 µM (active); in assay [17] it was 4.14 µM (active). In addition, the Potency in assay [18] is 2.61 µM (active); in [19], 1.65 µM (active); in assay [20], 0.0369 µM (active). Moreover, the Potency result in assay [9] and in assay [10] was “inactive” in each case.

As for `CN(C)CCCOc1nn(Cc2ccccc2)c2ccccc12`, the Potency entry in assay [1], in assay [2], in [5], in assay [8], in assay [9] and in assay [11] was “inactive” each time. Moreover, the Potency in assay [12] is 15.4 µM (active).

As to `Cc1ccccc1C(=O)Nc1ccc(C(=O)N2CCCC(N(C)C)c3ccccc32)cc1` (centres undefined), the Potency was 6.68 µM (active) in assay [1], 18.8 µM (active) in assay [3], 21.9 µM (active) in [6] and 16.8 µM (active) in assay [11]. The Potency result in assay [9] and in assay [10] was “inactive” in each case.

In the case of `CC1=C(C(=O)OC(C)C)C(c2cccc([N+](=O)[O-])c2)C(C(=O)OC2CN(C(c3ccccc3)c3ccccc3)C2)=C(N)N1` (centres undefined), the Potency in assay [1] is 21.1 µM (active); in [7] it was 23.7 µM (active). Moreover, in assay [9], the Potency entry is “inactive”.

Turning to `c1ccc(-c2ccc(C(c3ccccc3)n3ccnc3)cc2)cc1` (centres undefined), the Potency entry in [1], in assay [5], in assay [8], in assay [9] and in [10] was “inactive” each time.

The values are drawn from PubChem BioAssay (NCATS).
